This is a sample that favours compounds with a hit; in the whole collection about 1.9% have one here.
Ins promoter up: MIN6 insulin promoter up-regulation. MIN6 insulin promoter-GFP reporter, high-content imaging; hits give high values. z-score at 5 µM. 0.3% of 190,000 active;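 active = z-score above 3 at 5 µM with at least 500 cells counted in the well; inconclusive = wells under 500 cells, flagged as cytotoxic or low count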
Autophagy mod: modulators of autophagy; 0.98% of 190,000 active; calls only at 10 µM (by protocol); MEF GFP-LC3 puncta imaging; test concentration mostly 10 µM;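 active = percentage of spot-positive cells more than 3 SD above its plate mean, without a fluorescence outlier flag or 80% toxicity; inconclusive = no clear call, values can overlap the other calls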;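 note: spot-positive cell cutoff set from DMSO-treated cells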
Insulin prom inh: TRM-6 insulin promoter activity inhibition | TRM-6 cells (human fetal islet line), insulin promoter-eGFP reporter, imaging; reporter expression induced with tamoxifen | inhibition, % at 2 µM | 0.9% of 130,000 active;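 active = inhibition above the mean plus 3 SD, with well images judged a real hit on visual review, cut at about 60% in these data, passing the limit was not always enough; inconclusive = inhibition over the cutoff but images rejected on review; inactive = inhibition not above the cutoff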
Efa HMGR inh: inhibitors of class II HMG-CoA reductase from Enterococcus faecalis. purified E. faecalis HMGR, NADPH absorbance 340 nm kinetic. inhibition, % at 10 µM. 0.41% of 190,000 active;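 active = inhibition above a set limit, the median over all tested compounds plus 3 SD, cut at about 9.5% in these data; inconclusive = no clear call, values can overlap the other calls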;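 note: enzyme runs in reverse so mevalonate oxidation gives rising NADPH absorbance; 0% = complete reaction with DMSO and 100% = background rate lacking mevalonate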
Numbers without * were called inactive; i = inactive; ? = inconclusive; . = not tested or not shown; + = active, no number.

SMILES	Ins promoter up	Autophagy mod	Insulin prom inh	Efa HMGR inh
CSc1ccc(NC(=O)N2CC=C(n3c(=O)[nH]c4ccccc43)CC2)cc1	-0.41	i	64.3*	4.0
Nc1nc(NCc2ccco2)nc(Nc2cccc(F)c2)c1[N+](=O)[O-]	-0.06	.	.	.
O=C(Nc1ccc(NC(=O)c2ccncc2)cc1)c1ccncc1	0.09	.	.	.
CCCCCCn1nc(C(=O)OCC(=O)c2c(N)n(C)c(=O)n(C)c2=O)c2ccccc2c1=O	-0.15	i	.	-1.0
Cc1ccc2c(c1)N=C(c1ccccc1)CC(C(Cl)Cl)=N2	-0.12	.	.	.
COC(=O)CSc1ncc(C#N)c(N)n1	0.41	i	-11.5	63.1*
COc1ccc(NC(=O)c2[nH]c(C)c(C(C)=O)c2C)cc1Cl	3.83*	i	3.2	1.0
CCOc1ccc(CC(=O)C2=C(N3CCOCC3)CC(C)(C)CC2=O)cc1OCC	-0.07	i	-5.9	-5.7
CCN1/C(=C/c2ccc3cccc(C)c3[n+]2CC)Sc2ccccc21	.	+	-233.3	-2.8
COc1ccc(C2c3c(oc4ccc(Cl)cc4c3=O)C(=O)N2CCN2CCOCC2)cc1 (configuration not stated)	0.37	.	.	.
COC(=O)[C@@H](NC(=O)O[C@@H]1C(=O)c2cc(Br)ccc2O[C@H]1c1cccc(OC)c1)C(C)C	0.66	i	-23.8	-6.2
COc1ccc(-c2nnn(CCC(=O)O)n2)cc1	0.45	i	-31.4	-2.7
CCCC(C)C(=O)OCC(=O)Nc1ccc(Br)cc1 (configuration not stated)	-0.23	i	40.7	2.5
CCOC(=O)c1c(C(=O)OCC)c(C)n(CCc2ccc(OC)c(OC)c2)c1C	-0.47	i	-6.2	-4.5
CCc1cc2c(=O)c(-c3nc4ccccc4[nH]3)coc2c(CN2CCCCC2)c1O	-0.24	.	.	.
O=C(O)CCn1cc(/C=N/O)c(-c2cccc([N+](=O)[O-])c2)n1	-0.78	i	.	-2.5
O=[N+]([O-])c1ccc(N/N=C/c2ccc[nH]2)cc1	.	+	-244.8	-1.2
CCN(CC)CC(=O)n1c2c(c3ccccc31)CCCC2	0.05	i	14.8	-6.4
CN(C)CC(C)(C)CNS(=O)(=O)c1ccc(OC(F)(F)F)cc1	0.58	i	33.3	0.7
COc1ccc(Nc2nc(N)nc(CSc3nncn3C)n2)cc1	0.44	i	76.9*	1.1
Cc1cnc(Sc2ncccc2[N+](=O)[O-])nc1	.	i	-2.6	1.3
COCCNC(=S)N/N=C(\C)c1ccc2cc(OC)ccc2c1	3.43*	i	-6.7	-7.4
Cc1ccc(Nc2c(-c3cccnc3)nc3ccc(Br)cn23)cc1	-0.76	+	.	0.2
COc1cccc(C(=O)Nc2ccccc2C(=O)N2CCCC2)c1	3.3*	i	-13.9	0.9
CN(C)C(=O)C(CCN1CCC(O)(c2ccc(Cl)cc2)CC1)(c1ccccc1)c1ccccc1	.	+	-18.2	-4.1
SMILES	Ins promoter up	Autophagy mod	Insulin prom inh	Efa HMGR inh
COc1ccccc1NS(=O)(=O)c1cc([N+](=O)[O-])ccc1N/N=C/c1c[nH]c2ccccc12	.	+	-263.6	1.5
CC(=NCCc1c(C)[nH]c2ccc(OC(F)(F)F)cc12)C1=C(O)CC(c2ccccc2)CC1=O (configuration not stated)	0.84	i	33.3	11.5*
Cc1ccc(C(OCC(C)(C)C[N+](C)(C)C)c2ccccc2)cc1 (configuration not stated)	.	i	-31.2	-1.0
CCc1nc(Nc2ccc3c(c2)OCO3)c2oc3ccccc3c2n1	0.14	i	79.3*	-6.6
CC(C)(C)OC(=O)N[C@@H](Cc1ccccc1)c1nnc(S(=O)(=O)Cc2ccccc2)o1	-0.08	i	45.7	5.1
Cc1ccc(NC(=O)CCc2ccc(S(=O)(=O)N3CCOCC3)cc2)c(C)c1	-0.3	i	-65.2	14.9*
COc1ccc(NC(=S)NNc2ccc([N+](=O)[O-])cc2S(=O)(=O)Nc2ccc(C)cc2C)cc1	.	i	-21.4	3.8
CC(=O)Cc1nsc(NC(=O)c2cccs2)n1	0.7	i	10.3	-0.4
COc1ccc(C[C@H]2COC(=O)[C@@H]2Cc2ccc(OC3OC(CO)C(O)C(O)C3O)c(OC)c2)cc1OC (some centres not stated)	-0.67	i	35.0	20.1*
Cc1nn(-c2ccccc2)c(Cl)c1/C=N/NC(=O)c1ccncc1	-0.39	.	.	.
COCCN(C(=S)Nc1ccc(OC)cc1)C1CCN(C(C)=O)CC1	-1.03	i	-55.6	-1.5
Clc1ccc(-c2nnc(Sc3nc4ccccc4o3)c3ccccc23)cc1	.	i	33.3	-2.9
Cc1ccc(S(=O)(=O)N(C)CC(=O)Nc2cccc(C)n2)cc1	-0.2	i	78.7*	1.3
CCSc1nc2ccccc2n1C(=O)c1ccc(S(=O)(=O)N2CCCCC2)cc1	.	i	82.2*	-7.5
CCOC(=O)c1cc(-c2ccc(OC)cc2)n(CCC(=O)NC2CCN(Cc3ccccc3)CC2)c1C	-0.99	i	-48.1	10.3*
Brc1ccc2[nH]c3c(c2c1)CCC3	-0.09	.	.	.
Cc1cccc(NC(=O)CSc2ccc(C(N)=O)cc2[N+](=O)[O-])c1C	0.75	i	8.1	0.4
O=[N+]([O-])c1ccc(N/N=C/c2cn(-c3ccccc3)nc2-c2ccccc2)cc1	.	+	-95.8	2.6
COc1ccc(S(=O)(=O)N2CCOC2CNC(=O)C(=O)NCCc2ccc(OC)c(OC)c2)cc1 (configuration not stated)	0.09	+	18.8	-3.3
CCN(CC)c1ccc(/C=C/C(=O)c2ccc(Br)cc2)cc1	.	+	.	-5.2
CCOc1ccccc1NC(=O)N1C2CCCC1CC(NC(=O)C1CC1)C2 (configuration not stated)	0.05	+	55.3	-2.8
O=C(NCCC1=CCCCC1)c1cc(-c2ccccn2)nc2ccccc12	0.95	i	-20.0	5.0
O=C(N/N=C/C=C/c1ccccc1)c1n[nH]c2c1CCC2	.	i	24.3	1.3
c1ccc2[nH]c(N3CCOCC3)nc2c1	0.19	i	60.7*	-6.1
CCOC(=O)CCC(NC(=O)CC(=O)NC(CCC(=O)OCC)C(=O)OCC)C(=O)OCC (configuration not stated)	0.81	i	.	10*
SMILES	Ins promoter up	Autophagy mod	Insulin prom inh	Efa HMGR inh
COC(=O)[C@@]1(Cc2ccc(F)cc2)[C@H]2c3cc(C(=O)N(C)C)n(Cc4nc5ccccc5[nH]4)c3C[C@H]2CN1C(=O)c1ccccc1	0.19	i	31.8	11.5*
CCOC(=O)CC(NC(=O)Cc1ccc(F)cc1)c1ccccc1Cl (configuration not stated)	0.34	i	-69.4	-6.2
O=C(NCc1ccc(Cl)cc1)c1ccc(N2CCCC2=O)cc1	-1.03	i	-100.0	-5.7
N#CC1=C2SCC(O)(c3ccccc3)N2C(=O)CC1c1ccccc1 (configuration not stated)	-0.89	+	.	0.4
CNC(=O)c1[nH]cnc1C(=O)Nc1ccc(OC)cc1	-0.26	.	.	.
NNC(=S)NC1CCCCCCCCCCC1	0.15	.	.	.
NC(=O)C1Cc2ccccc2CN1S(=O)(=O)c1cccs1 (configuration not stated)	0.32	i	.	9.7*
O=C(Nc1nccs1)c1cc2c(s1)-c1ccccc1OC2	-1.04	i	.	-0.1
Cc1ccc(CNC(=O)Cn2cccc2C(=O)c2ccccc2C)cc1	0.6	i	.	-0.8
CCOCCCn1c(=S)[nH]c2ncccc2c1=O	0.28	i	100.0*	-1.4
O=c1c(Cl)c2oc3ccccc3nc-2c2ccccc12	.	+	i	-5.9
C=CCNc1sc(C(=O)c2ccc(Br)s2)c(N)c1C#N	.	+	.	0.2
COCCNc1ccc([N+](=O)[O-])cc1C(=O)Nc1cccc(C)n1	0.42	i	.	4.7

Compound activity as filed in PubChem BioAssay.
